Screening results (PubChem)
Only some compounds are listed: those with a hit (about 3% of all), similar ones and a draw of the others.
SENP7 inh: blocks the human protease SENP7; Q9BQF6; recombinant SENP7, Z-RLRGG-aminoluciferin luminescence, 40 min; inhibition, % at 5 µM; AID 434973; 330,000 tested, 1.5% active;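 active = inhibition above about 50% at the single test dose, limit read from the data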;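 also: plate controls were DMSO with enzyme for no effect and no enzyme buffer wells for full effect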
Target sequence (Q9BQF6 706-1050 limits assumed): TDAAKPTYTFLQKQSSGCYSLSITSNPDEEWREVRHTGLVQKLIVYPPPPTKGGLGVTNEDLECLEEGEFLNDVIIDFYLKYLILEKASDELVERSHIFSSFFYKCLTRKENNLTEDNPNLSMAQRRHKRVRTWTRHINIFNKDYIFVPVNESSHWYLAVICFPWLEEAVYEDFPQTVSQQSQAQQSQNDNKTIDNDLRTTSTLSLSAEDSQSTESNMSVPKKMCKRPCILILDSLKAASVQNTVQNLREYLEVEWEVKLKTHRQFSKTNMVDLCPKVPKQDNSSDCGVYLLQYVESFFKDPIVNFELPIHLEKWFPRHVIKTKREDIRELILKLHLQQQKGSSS
SENP6 inh: blocks the human protease SENP6. Recombinant SENP6 catalytic domain, aminoluciferin luminescence. inhibition, % at 10 µM. 330,000 tested, 1.8% active;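 active = inhibition above about 50% at the single tested dose, limit read from the data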;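 also: plate controls were DMSO wells with enzyme for no effect and DMSO wells lacking enzyme for full effect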
SENP8 block-1: SENP8 protease inhibition | Q96LD8 | AID 2540 | purified SENP8, Z-RLRGG-aminoluciferin cleavage, luminescence | inhibition, % at 10 µM | 330,000 tested, 1.2% active; in the data active = inhibition above about 50%
C8 TRAIL sens: sensitizes caspase-8 expressing cells to TRAIL; inhibition (viability loss, TRAIL sensitization), % at 10 µM; NB7+C8 cells + TRAIL, ATPlite viability luminescence; 360,000 tested, 1% active;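 active = compounds causing at least 50% loss of cell viability in the single-dose screen, relative to plate controls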
SENP8 block-2: blocks human SENP8 cleavage of Nedd8 substrate. Q96LD8. recombinant SENP8, Nedd8 substrate fluorescence. inhibition, % at 20 µM. 360,000 tested, 0.64% active. AID 602440; in the data active = inhibition mostly above about 40%, no sharp cut-off; inactive = mostly below about 27%
PPC-1+TRAIL kill: kills PPC-1 cancer cells in the presence of TRAIL. cell killing (% activity), % at 4 µM or 5 µM. 220,000 tested, 0.41% active. PPC-1 cells + TRAIL, ATPLite viability luminescence;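 active = cell killing above 50% in the first pass at 4 µM, then a duplicate retest at 5 µM averaging 50% or more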;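 also: plate controls were cells with TRAIL plus DMSO for no effect and medium-only wells lacking cells for full effect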
SENP8 conf: confirmation of human SENP8 protease inhibitors | shares compounds with SENP7 inh | Recombinant SENP8, Z-RLRGG-aminoluciferin luminescence, 60 min | inhibition, % at 12.5 µM | 6,200 tested, 40% active;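 active = mean inhibition across replicates above about 50%, limit read from the data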
SENP6 conf: confirmation of human SENP6 protease inhibitors. shares compounds with SENP7 inh. recombinant SENP6, Z-RLRGG-aminoluciferin luminescence. inhibition, % at 12.5 µM. 6,200 tested, 58% active
SENP7 conf: human SENP7 inhibition, confirmed; AID 488917; recombinant SENP7, Z-RLRGG-aminoluciferin luminescence, 40 min; shares compounds with SENP7 inh; 6,200 tested, 69% active; inhibition, % at 12.5 µM
Casp3 SENP sel: caspase-3 inhibition (SENP selectivity assay) | shares compounds with SENP7 inh | purified caspase-3, Z-DEVD-aminoluciferin luminescence, 60 min | inhibition, % at 12.5 µM | 6,200 tested, 60% active | AID 488918;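 active = mean inhibition above about 50%, limit read from the data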;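 also: plate controls were enzyme with DMSO for no effect and wells without caspase-3 for full effect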
Target sequence (P42574 28-227 limits assumed): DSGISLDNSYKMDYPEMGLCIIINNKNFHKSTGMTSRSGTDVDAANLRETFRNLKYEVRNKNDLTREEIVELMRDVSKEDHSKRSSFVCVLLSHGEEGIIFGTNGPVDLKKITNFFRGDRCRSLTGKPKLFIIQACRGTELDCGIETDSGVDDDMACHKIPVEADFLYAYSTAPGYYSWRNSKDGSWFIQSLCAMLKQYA
Luc interf: luminescence interference (SENP counter-screen) | shares compounds with SENP7 inh | Pre-incubated SENP8/Z-RLRGG-aminoluciferin, luciferase luminescence interference | inhibition, % at 12.5 µM | 6,200 tested, 39% active | AID 488919;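 active = mean inhibition above about 50% when retested at one dose, limit read from the data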;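 also: plate controls were DMSO wells with completed reaction for no effect and substrate without enzyme for full effect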
Active calls of the source: *; i = inactive; x = not tested or not shown.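 The calls were made as follows, unless noted: active = mean inhibition above about 50% in the one-dose retest (limit read from the data); inactive = the rest.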

SMILES	SENP7 inh	SENP6 inh	SENP8 block-1	C8 TRAIL sens	SENP8 block-2	PPC-1+TRAIL kill	SENP8 conf	SENP6 conf	SENP7 conf	Casp3 SENP sel	Luc interf
COC(=O)CNC(=O)COC(=O)c1ccc(Cl)nc1	9	10	4	0	-1	7	x	x	x	x	x
CCN(C(=O)COC(=O)c1cc(-c2ccc3cc(OC)ccc3c2)nc2ccccc12)C1CCS(=O)(=O)C1 (stereo not given)	92*	94*	89*	x	x	83*	49	74*	23	77*	18
CCOc1ccc(-c2nnc(-c3cccs3)o2)cc1OCC	-12	-33	-7	-8	-301	11	x	x	x	x	x
Cc1cc(C)c2nc(NNC(=O)c3ccc(S(=O)(=O)N4CC(C)CC(C)C4)cc3)sc2c1 (stereo not given)	-6	-13	6	32	-22	6	x	x	x	x	x
Cc1ccc(C)c(OC(=O)CN2C(=O)c3ccccc3C2=O)c1	1	-30	14	-1	9	x	x	x	x	x	x
Fc1ccc(OCc2cc(-c3ccccc3)no2)cc1	20	5	1	-11	-1	x	x	x	x	x	x
Cc1ccc(S(=O)(=O)N2CC3(O)CN(C(=O)OC(C)C)N(C(=O)OC(C)C)CC3(OC(=O)NCc3ccco3)C2)cc1 (stereo not given)	x	x	x	9	2	x	x	x	x	x	x
O=C1c2ccccc2S(=O)(=O)c2cc(N3CCN(c4ccccc4)CC3)ccc21	4	-6	0	x	x	x	x	x	x	x	x
CSc1ccc(/C=C/c2ccc3cccc(O)c3n2)cc1	36	66*	42	53*	-282	15	65*	90*	100*	91*	53*
Cc1c(C(=O)N(Cc2ccccc2)C(C)C)oc2ccc(S(=O)(=O)N3CCOCC3)cc12	-3	8	2	30	6	x	x	x	x	x	x
CCN1CCN(CC(=O)Nc2ccc(N(C)C)cc2)CC1	7	-25	-5	-1	29	x	x	x	x	x	x
O=C(Nc1cccnc1)c1cc(-c2ccc(Cl)c(Cl)c2)on1	76*	55*	33	-4	12	x	-1	3	11	22	13
Cc1cc(C(=O)Nc2ccc3ccccc3c2)oc1C	54*	68*	61*	19	-56	x	2	66*	89*	50*	53*
O=C(Nc1cccc(O)c1)C(=O)Nc1ccccn1	97*	96*	87*	71*	16	42	93*	93*	100*	96*	82*
O=c1[nH]cnc2c1ncn2C1CCC(CO)O1 (stereo not given)	x	x	x	-13	4	x	x	x	x	x	x
CCCCNc1c(-c2ccc(SC3CCCCC3)cc2)nc2ccccn12	30	83*	63*	36	i	x	-22	7	13	17	3
CCOC(=O)C1(C)CCCCCN1C(=O)/C=C/c1ccccc1 (stereo not given)	x	x	x	-8	11	x	x	x	x	x	x
Cn1cnnc1SCC(=O)Nc1ccc(N2CCCCC2)cc1	-8	-5	-17	0	1	x	x	x	x	x	x
COc1ccc(C(=O)c2coc3ccc(O)cc23)cc1	87*	85*	80*	14	18	x	80*	80*	98*	78*	61*
O=C(O)/C=C/c1ccc2ccccc2n1	-1	-10	-4	0	12	20	x	x	x	x	x
C=CCNC(=S)Nc1ccc2nsnc2c1	21	60*	18	0	-4	6	11	4	10	6	3
c1ccc(-c2nnc(NC3=NCCC3)o2)cc1	43	7	37	33	24	40	x	x	x	x	x
CN=C1S/C(=C\c2ccc(SC)cc2)C(=O)N1C	62*	70*	62*	1	-147	x	69*	67*	84*	65*	47
Oc1c(C=Nc2ccccc2)sc2ccccc12	101*	97*	97*	17	-105	x	92*	100*	103*	98*	16
Cc1noc(C)c1NC(=O)Nc1cccc2c1O[C@H](CN(C)S(=O)(=O)c1cccs1)[C@@H](C)CN([C@H](C)CO)C2=O	5	-9	-5	-2	8	x	x	x	x	x	x
SMILES	SENP7 inh	SENP6 inh	SENP8 block-1	C8 TRAIL sens	SENP8 block-2	PPC-1+TRAIL kill	SENP8 conf	SENP6 conf	SENP7 conf	Casp3 SENP sel	Luc interf
COC(=O)c1cc(COc2ccc3oc(C)c(C(=O)OC)c3c2)c(C)o1	-1	-7	-2	-1	4	7	x	x	x	x	x
CCc1ccc(NC(=O)c2cnn(-c3ccccc3)c2C)cc1	76*	59*	41	17	22	15	2	45	50*	69*	8
COc1ccc(NC(=O)CSc2nc(N)cc(N)n2)cc1S(=O)(=O)N1CCCCC1	13	-5	-4	-16	6	x	x	x	x	x	x
CCc1cc(C(=O)NNC(=S)Nc2cccc(C)c2)cs1	56*	75*	39	14	13	13	25	25	8	9	19
CCc1ccc2cccc3c2c1N=CN3C	27	57*	41	-5	84*	x	15	21	15	3	3
CCOC(=O)Cn1c(-c2ccccn2)nc2ccccc21	2	5	1	6	-122	15	x	x	x	x	x
Cc1ccsc1/C=N/Nc1cccc(C(=O)O)c1	100*	98*	97*	16	-40	1	98*	99*	102*	97*	98*
Cc1ccccc1Cn1nnc(-c2cccc(C(=O)O)c2)n1	33	71*	31	-7	6	41	64*	61*	86*	52*	72*
CCOc1ccc(-c2nnn(CC(=O)Nc3ccccc3OC)n2)cc1OCC	63*	-5	7	2	28	14	-8	-2	-1	7	3
Cc1cccc(/N=C/c2sc3ccccc3c2O)n1	90*	80*	62*	25	-359	-1	44	44	15	15	12
CC1CCC/C(=C\Nc2ccc(C(=O)O)c(O)c2)C1=O (stereo not given)	-12	48	28	-9	-11	-7	x	x	x	x	x
